Experimental data taken from the supplement of paper PMC12494721.
Structures can show the parent of a compound that is named as a salt.

Test system: Ruminococcus gnavus DSM 108212
Assay: fold change of Tryptamine concentration vs plate DMSO controls (fold change (ratio)); higher = more amine produced, active = hit call of the paper (significant change in both replicates, either direction)
Settings: incubation time: 27 h, anaerobic, 37 °C;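 for the amine columns active = adjusted P below 0.05 in both replicates with a change the same way and a mean fold change under 0.8 or over 1.25; inactive = the rest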
In short: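 Anaerobic mGAM cultures of four gut bacterial strains were grown at 37 °C for 27 h in 80 µL wells, starting at OD 0.1 before 1:1 dilution. Compounds were at 20 µM final (sweeteners 50 µM). Whole cultures were extracted with cold acetonitrile/methanol containing 0.1% formic acid and centrifuged. Amines were quantified by LC–triple-quadrupole MS (dynamic MRM) against external calibration curves and drift-corrected within batch. Each value is the fold change versus plate DMSO controls, averaged over 2 biological replicates.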

| Compound | fold change of Tryptamine concentration |
| --- | --- |
| CC(C)(C)NC[C@H](O)c1ccc(O)c(CO)c1 [Levalbuterol hydrochloride] (20 µM) | 0.89 (inactive) |
| C[N+]1(CCCCC[N+]2(C)CCCC2)CCCC1 [Pentolinium bitartrate] (20 µM) | 0.98 (inactive) |
| O=C1c2cccc(O)c2C(=O)c2c(O)cccc21 [Danthron] (20 µM) | 1 (inactive) |
| O=C(N/N=C/c1ccc([N+](=O)[O-])o1)c1ccc(O)cc1 [Nifuroxazide] (20 µM) | 0.89 (inactive) |
| COC(=O)Nc1nc2cc(Sc3ccccc3)ccc2[nH]1 [Fenbendazole] (20 µM) | 1 (inactive) |
| CN(C)CCOC(c1ccccc1)c1ccccc1.Cn1c(=O)c2[nH]c(Cl)nc2n(C)c1=O [Dimenhydrinate] (20 µM) | 1.02 (inactive) |
| CCc1ccc(C(=O)C(C)CN2CCCCC2)cc1 (centres undefined) [Eperisone Hydrochloride] (20 µM) | 0.954 (inactive) |
| CC12CC3CC(C)(C1)CC(N)(C3)C2 [Memantine hydrochloride] (20 µM) | 1.09 (inactive) |
| COc1ccc2[nH]cc(CCNC(C)=O)c2c1 [Melatonin] (20 µM) | 1.01 (inactive) |
| CCC(=O)O[C@]1(C(=O)CCl)[C@@H](C)C[C@H]2[C@@H]3CCC4=CC(=O)C=C[C@]4(C)[C@@]3(F)[C@@H](O)C[C@@]21C [Clobetasol propionate] (20 µM) | 0.96 (inactive) |
| CC[C@@H](CO)NCCN[C@@H](CC)CO [Ethambutol dihydrochloride] (20 µM) | 1.04 (inactive) |
| CC(=O)CC(c1ccc([N+](=O)[O-])cc1)c1c(O)c2ccccc2oc1=O (centres undefined) [Acenocoumarol] (20 µM) | 1.01 (inactive) |
| CCOC1O[C@H]([C@@H](COCc2ccccc2)OCc2ccccc2)[C@H](OCc2ccccc2)[C@H]1O (some centres undefined) [Tribenoside] (20 µM) | 0.966 (inactive) |
| COc1ccc(C[C@@H]2c3cc(OC)c(OC)cc3CC[N@+]2(C)CCC(=O)OCCCCCOC(=O)CC[N@@+]2(C)CCc3cc(OC)c(OC)cc3[C@H]2Cc2ccc(OC)c(OC)c2)cc1OC [Cisatracurium besylate] (20 µM) | 1.03 (inactive) |
| O=C1CN2Cc3c(ccc(Cl)c3Cl)N=C2N1 [Anagrelide] (20 µM) | 1.02 (inactive) |
| Cc1c(C)c2c(c(C)c1O)CCC(C)(C(=O)O)O2 (centres undefined) [Trolox] (20 µM) | 1.02 (inactive) |
| COc1cc(C(=O)NCc2ccc(OCCN(C)C)cc2)cc(OC)c1OC [Trimethobenzamide hydrochloride] (20 µM) | 1.04 (inactive) |
| CC=CC(=O)N(CC)c1ccccc1C [Crotamiton] (20 µM) | 1.07 (inactive) |
| CCOC(=O)C1=C(C)NC(C)=C(C(=O)OCC)C1c1ccccc1/C=C/C(=O)OC(C)(C)C [Lacidipine] (20 µM) | 0.944 (inactive) |
| CCOC(=O)CC(=O)N1CCSC1COc1ccccc1OC (centres undefined) [Moguisteine] (20 µM) | 0.978 (inactive) |

| Compound | fold change of Tryptamine concentration |
| --- | --- |
| CC(=O)OCC(=O)NCCCOc1cccc(CN2CCCCC2)c1 [Roxatidine acetate hydrochloride] (20 µM) | 0.972 (inactive) |
| Clc1ccc(C(Cn2ccnc2)OCc2csc3c(Cl)cccc23)c(Cl)c1 (centres undefined) [Sertaconazole nitrate] (20 µM) | 0.435 (active) |
| CC[N+](C)(CC)CCOC(=O)C1c2ccccc2Oc2ccccc21 [Methantheline bromide] (20 µM) | 1.01 (inactive) |
| CN1[C@@H]2CC[C@H]1C[C@@H](OC(c1ccccc1)c1ccccc1)C2 [Benztropine mesylate] (20 µM) | 0.964 (inactive) |
| Nc1c(Br)cc(Br)cc1CN[C@H]1CC[C@H](O)CC1 [Ambroxol hydrochloride] (20 µM) | 1 (inactive) |
| COCCCC/C(=N\OCCN)c1ccc(C(F)(F)F)cc1 [Fluvoxamine maleate] (20 µM) | 0.982 (inactive) |
| Clc1ccc(COC(Cn2ccnc2)c2ccc(Cl)cc2Cl)c(Cl)c1 (centres undefined) [Miconazole] (20 µM) | 0.257 (active) |
| CCCCCCCCCCCCCCCC[N+](C)(C)CCN(Cc1ccc(OC)cc1)c1ncccn1 [Thonzonium bromide] (20 µM) | 0.742 (active) |
| CCCN(CCC)C(=O)C(CCC(=O)O)NC(=O)c1ccccc1 (centres undefined) [Proglumide] (20 µM) | 1.06 (inactive) |
| CN(C)CCC(c1ccc(Br)cc1)c1ccccn1 (centres undefined) [Brompheniramine maleate] (20 µM) | 1.1 (inactive) |
| c1coc(CNc2ncnc3[nH]cnc23)c1 [Kinetin] (20 µM) | 1.01 (inactive) |
| C#C[C@]1(O)CC[C@H]2[C@@H]3CCC4=CC(=O)CC[C@@H]4[C@H]3CC[C@@]21C [Norethindrone] (20 µM) | 1.03 (inactive) |
| Oc1ncnc2[nH]ncc12 [Allopurinol] (20 µM) | 1.01 (inactive) |
| COc1ccc(CN(CCN(C)C)c2ccccn2)cc1 [Pyrilamine maleate] (20 µM) | 1.02 (inactive) |
| CC(C)(C#N)c1cc(Cn2cncn2)cc(C(C)(C)C#N)c1 [Anastrozole] (20 µM) | 1.09 (inactive) |
| COC1=CC(=O)C[C@@H](C)[C@]12Oc1c(Cl)c(OC)cc(OC)c1C2=O [Griseofulvin] (20 µM) | 0.993 (inactive) |
| CC(C)(C)NCC(O)COc1cccc2c1CC(O)C(O)C2 (centres undefined) [Nadolol] (20 µM) | 1.02 (inactive) |
| CC1=C(CC(=O)O)c2cc(F)ccc2/C1=C\c1ccc([S+](C)[O-])cc1 (centres undefined) [Sulindac] (20 µM) | 1.03 (inactive) |
| O=C1NCN(c2ccccc2)C12CCN(CCCC(c1ccc(F)cc1)c1ccc(F)cc1)CC2 [Fluspirilene] (20 µM) | 0.814 (inactive) |
